Compound activity deposited in PubChem by Buhrlage Lab, Dana-Farber Cancer Institute and Novartis Institutes for BioMedical Research (Cambridge, Mass).
Sampled rows, rich in hits. Any-hit rate of the full collection: about 11%.
USP17 inh – inhibitors of human USP17 deubiquitinase; A8MUK1; purified USP17, Ub-rhodamine cleavage fluorescence, 3 h; inhibition, % at 50 µM; 47,000 compounds, 6.5% hits
USP30 block – blocks human USP30 ubiquitin-rhodamine cleavage. Q70CQ3. purified USP30, Ub-rhodamine cleavage fluorescence. inhibition, % at 25 µM. AID 1645860. 47,000 compounds, 5.3% hits
USP28 block – blocks human USP28 ubiquitin-rhodamine cleavage. Q96RU2. purified USP28, Ub-rhodamine cleavage fluorescence, 30 min. inhibition, % at 25 µM. 47,000 compounds, 3% hits
Active calls of the source: *; i = inactive; nt = not tested or not shown. Rule as the data show it: active = inhibition above about 30%; inactive = the rest.

SMILES | USP17 inh | USP30 block | USP28 block
O=C(CN1C(=O)C2CCCC2=Nc2ccccc21)Nc1cccc(F)c1 (stereo not drawn) | 15 | -12 | -12
CN1C(=O)COc2ccccc2C/C=C/C[C@@H]2[C@H]1CCCN2C(=O)CC1CCOCC1 | 9 | 20 | 15
Cc1ccc(S(=O)(=O)Nc2cccc(Cl)c2)cc1NC(=O)CCC(=O)c1ccc(Cl)cc1 | 0 | 18 | -12
O=C(c1ccccc1)N1CCN(Cc2nncn2-c2ccccc2)CC1 | -7 | 0 | -3
COCCCNC(=O)c1ccc(Cn2c(=O)c3ccccc3n(CC(=O)N3CCN(c4ccccc4)CC3)c2=O)cc1 | -3 | -21 | -12
Cc1nnc(-c2ccc3ccn(CC(=O)N4CCCc5ccccc54)c3c2)o1 | 86* | nt | nt
COc1ccc(OCCCn2c(CNC(=O)c3ccco3)nc3ccccc32)cc1 | 41* | 48* | 9
O=C(NCC1CCN(CCc2ccccc2)C1)Nc1ccccc1 (stereo not drawn) | -8 | -9 | -4
N#Cc1cccc(NC(=O)c2ccc3c(=O)n4c(nc3c2)CCCCC4)c1 | 36* | 29 | 23
O=C(C[C@@H]1CCN2C[C@@H]1CCCOc1ccccc1CN(C(=O)Nc1ccccc1)CC2=O)N1CCOCC1 | 75* | 79* | 74*
COc1nc2c(c(-c3ccco3)c1C#N)Cc1cc(NC(C)=O)ccc1-2 | 39* | -129 | -1
O=C(NCc1ccccc1)C1Cn2ccnc2C2(CCN(C(=O)Cc3ccccc3)CC2)O1 (stereo not drawn) | -13 | 2 | 3
Cc1nc2cccnc2n1C1CCN(C(=O)c2cc3cc(Cl)ccc3[nH]2)C1 (stereo not drawn) | 31* | 54* | 42*
CCN1C(=O)c2ccccc2Sc2ccc(C(=O)NCc3ccc(C)cc3)cc21 | -1 | 26 | 38*
O=C(Nc1nc2c(s1)CCC2C(=O)NCc1ccncc1)c1ccccc1 (stereo not drawn) | -14 | -39 | -16
COc1ccccc1NC(=O)CSc1ncc(S(=O)(=O)c2ccc(C(C)C)cc2)c(N)n1 | -10 | -12 | 18
CC(C)C(=O)N[C@@H]1C[C@@H](Oc2ccccc2)[C@H](O)[C@H]1N1CCOCC1 | 0 | 3 | 3
C=C1CCC[C@]2(C)C[C@H]3OC(=O)C(CNCCc4ccc(OC)c(OC)c4)[C@H]3CC12 (stereo partly drawn) | -11 | 46* | 7
CCN(CC)c1ccc(NC(=O)c2cnn3c(C(F)F)cc(-c4ccc(OC)cc4)nc23)cc1 | 16 | 14 | 11
N[C@H](CCCC(=O)O)C(=O)O | 0 | 10 | -1
Cc1ccc(N2CC(C(=O)N3CCC(c4noc(-c5ccccc5)n4)CC3)CC2=O)cc1C (stereo not drawn) | 9 | 21 | 8
O=C1CN(C(=O)COC(=O)c2cccc(F)c2)c2ccccc2N1 | 3 | 10 | 4
Cc1ccc(-c2nc(NC(=O)Nc3ccc(Cl)cc3)sc2C)cc1 | 60* | 15 | 0
O=C(O)c1c(Oc2ccc(Cl)cc2)c(-c2ccccc2)nc2ccccc12 | 16 | 14 | 4
O=C(NCCCN1CCN(c2ccc(F)cc2)CC1)c1ccc2c(=O)n(CCc3ccccc3)c(=O)[nH]c2c1 | 31* | 42* | 20
SMILES | USP17 inh | USP30 block | USP28 block
Cc1cc2cc(O)cc(O)c2c(=O)o1 | 2 | 27 | 3
Cn1c(CCN2CCN(c3ccccn3)CC2)nc2cc(NC(=O)c3ccco3)ccc21 | 4 | 0 | -2
CC(C)(C)c1ccccc1NC(=O)c1ccc2c(c1)SC1=NS(=O)(=O)CCN12 | 12 | -8 | 31*
N#Cc1ccccc1COC(=O)c1ccc2ccccc2n1 | -11 | 10 | 62*
O=S(=O)(Cc1cccc(F)c1)N1CC(c2nc3ccccc3[nH]2)C1 | 6 | 22 | 9
Cc1ccc(OCC(=O)Nc2onc3c2CCCC3)cc1 | -11 | 5 | 5
O=C(Nc1cccnc1)c1cc(F)cc(F)c1 | 5 | 19 | 1
CC1CC(C)CN(C(=O)CCc2nnc3ccc(N4CCCC4)nn23)C1 (stereo not drawn) | 18 | 31* | 7
O=C(c1cccc([N+](=O)[O-])c1)N(c1ccccn1)c1ccccn1 | -13 | -185 | -13
CCC(C(=O)Nc1ccccc1F)n1c(SCc2cccc(F)c2)nc2ccncc21 (stereo not drawn) | 5 | -1 | 13
COc1ccc(CNC2C3CC4CC(C3)CC2C4)c(OC)c1 (stereo not drawn) | 1 | 16 | 12
COc1ccc([N+](=O)[O-])cc1NC(=O)CCCc1c[nH]c2ccccc12 | 29 | 27 | 13
CC(C(=O)Nc1ccccc1)n1cnc2nc(N3CCCCC3)ncc2c1=O (stereo not drawn) | 69* | -125 | -22
Cc1ccc2nc(N(CCCN(C)C)C(=O)COc3ccccc3)sc2c1 | 36* | 41* | 21
Cc1ccc(-c2[nH]c3ccccc3c2C2c3ccccc3C(=O)N2CC(=O)O)cc1 (stereo not drawn) | 15 | -11 | -16
Cc1ccc(Cn2cc(C(=O)O)c(S(=O)(=O)N3CCCCC3)n2)cc1 | -15 | 3 | 0
